An excerpt weighted towards active compounds, which were near 3.7% of everything screened.
Anthrax LF prot: inhibitors of Bacillus anthracis lethal factor protease. P15917. multiplex microsphere protease cleavage assay, LF. inhibition, % at 10 µM. 0.12% of 360,000 active; further: plate controls were buffer without enzyme for full effect and enzyme alone for no effect
BoNT F protease: inhibitors of Botulinum neurotoxin F light chain protease | Multiplex microsphere protease cleavage assay, flow cytometry | inhibition, % at 10 µM | 0.22% of 360,000 active | AID 588497; in the data active means inhibition above about 35%, passing the limit was not always enough; inconclusive means no clear call, values can overlap the other calls; further: plate controls were buffer without enzyme for full effect and enzyme alone for no effect
Autofluor counter: counter-screen for toxin protease inhibitors: compound fluorescence; compound autofluorescence counterscreen, microsphere flow cytometry; active compounds read high; fluorescence intensity (test concentration not listed); 3.1% of 360,000 active; in the data active means fluorescence intensity above about 16000; inconclusive means no clear call, values can overlap the other calls
MazEF act: activators of E. coli MazEF toxin-antitoxin RNase; AID 504720; 0.32% of 350,000 active; activation, % at 20 µM; P0AE70; FAM/BHQ RNA-DNA oligo cleavage fluorescence, 5 h; in the data active means activation above about 50%
BoNT A protease: blocks Botulinum neurotoxin A light chain protease | multiplex microsphere protease substrate cleavage, flow cytometry | inhibition, % at 10 µM | 0.17% of 360,000 active; further: plate controls were buffer without enzyme for full effect and enzyme alone for no effect
Active calls of the source: *; ? = inconclusive; / = not tested or not shown; + = active, no number. Unless noted, no stated cut-off is given here; in the data, active means inhibition above about 30%; inconclusive means no clear call, values can overlap the other calls; inactive means below that.

SMILES | Anthrax LF prot | BoNT F protease | Autofluor counter | MazEF act | BoNT A protease
Cc1cc2ncn(C3CC(=O)N(Cc4ccccc4)C3=O)c2cc1C (stereo not drawn) | 0 | 2 | 8036 | 0 | 0
CCOC(=O)/C(C(N)=NCCO)=C(/O)c1ccccc1 | -4 | -1 | 17067* | 8 | -1
Cc1cccc(NC(=O)c2ccccc2C(=O)O)c1 | -1 | 3 | 19743* | 8 | 1
CCOC(=O)Cn1nc(C)n(-c2ccc(Cl)cc2)c1=O | 11 | -2 | 4144 | 0 | 0
Cc1onc(-c2ccccc2Cl)c1C(=O)Nc1ccc(F)c(F)c1 | -14 | -3 | 22619* | -5 | 0
COc1ccc(N2C(=O)c3ccccc3NC23CCC(C)CC3)cc1 (stereo not drawn) | 0 | -1 | 22907* | 2 | 0
N#C/C(=C/c1ccc(Sc2nc3ccccc3[nH]2)o1)c1ccccc1F | -2 | -4 | 16534* | 16 | ?
O=C(c1ccc2c(=O)n(-c3ccccc3)c(=O)[nH]c2c1)N1CCN(c2ccc(F)cc2)CC1 | -11 | 1 | 5921 | 0 | 0
CC(C)(C)c1nc(NCCN2CCOCC2)c2nnn(Cc3ccccc3Cl)c2n1 | -2 | -1 | 23490* | 0 | 0
CCOC(=O)c1cnn(-c2ccccc2)c1NC(=O)c1cccs1 | 3 | -2 | 7163 | 1 | 0
CCOC(=O)C1=CN(Cc2cccc(-c3ccc(F)cc3)c2)S(=O)(=O)N(C)C1C (stereo not drawn) | -2 | -10 | 3888 | -4 | 0
O=[N+]([O-])c1cccc(/C=C/c2nc(C=Nc3ccc4ccccc4c3)c(O)o2)c1 | 2 | 2 | 17170* | 11 | -2
Cc1ccc(N(CN2CCCC2=O)C(=O)c2ccc(C)c(C)c2)cc1 | -1 | 3 | 21259* | -4 | ?
CC1CCCCC12NC(=O)N(CC(=O)N1CCN(Cc3ccc(C#N)cc3)CC1)C2=O (stereo not drawn) | -11 | -12 | 2996 | -1 | 0
CSCCC(N=C1NS(=O)(=O)c2ccccc21)C(=O)N1CCCC(C(N)=O)C1 (stereo not drawn) | 0 | 1 | 6504 | 0 | 0
COc1ccccc1C(CNC(=O)CNC(=O)c1cccc(Cl)c1)N1CCCC1 (stereo not drawn) | -2 | 15 | ? | -3 | -4
COc1cnc(-c2ccccn2)nc1Oc1ccc(Cl)cc1 | 2 | 2 | 16340* | 0 | 0
CS(=O)(=O)Nc1ccc(C(=O)N2CCCCC2)cc1 | -1 | -4 | 6656 | -5 | 0
Cc1snc2sc(C(=O)c3ccc(Br)cc3)c(N)c12 | -2 | 7 | 2799 | 16 | 1
COc1cccc(C(=O)Nc2cc(C)on2)c1 | -6 | -6 | 3897 | 6 | -1
COc1cccc(-c2nnc3sc(-c4ccccc4)nn23)c1 | 1 | -2 | 20646* | 7 | ?
Cc1cc(/C=C\c2ccc3cc(N(C)C)ccc3[n+]2C)c(C)n1-c1ccccc1 | -107 | + | 3555 | 14 | 16
CCOc1ccc(N2C(=O)CSC23CCCCC3)cc1 | 2 | 4 | 3963 | -6 | 0
CC(=O)Nc1nc(COc2ccccc2)cs1 | 0 | 2 | 11092 | 2 | 0
CC(C)c1cc(=O)oc2c3c4c(cc12)CCCN4CCC3 | -5 | -8 | 4291 | 88* | 5
SMILES | Anthrax LF prot | BoNT F protease | Autofluor counter | MazEF act | BoNT A protease
CC(Sc1nncs1)C(=O)Nc1ccc(S(=O)(=O)Nc2ncccn2)cc1 (stereo not drawn) | -8 | -2 | 5778 | 8 | 2
Cc1cccc(C(=O)OCC(=O)NCc2ccc(Cl)cc2)c1 | -5 | -4 | 2988 | -3 | 0
CCCC1CCC(c2nc(-c3cccnc3)no2)CC1 (stereo not drawn) | 1 | -1 | 19821* | -11 | ?
CCOC(=O)c1sc(NC(=O)C2C3C=CC(C3)C2C(=O)O)nc1C (stereo not drawn) | 0 | -2 | 23393* | -1 | 0
CCN(CC)CCCOc1nc(C)nc2c1oc1ccccc12 | 2 | -1 | 23099* | 8 | 0
COc1cc(CNc2ccc(C(=O)O)cc2)cc(Br)c1OCC(=O)NC(C)(C)C | -3 | -12 | 1996 | 0 | -1
CC(OC(=O)c1c2c(nc3ccccc13)/C(=C\c1ccc3c(c1)OCO3)CCC2)C(=O)Nc1ccc(S(N)(=O)=O)cc1 (stereo not drawn) | 4 | 4 | 3070 | 165* | 17
COc1ccccc1Cc1c(-c2ccc(Cl)cc2)nc2ccc(Br)cn12 | 18 | 8 | 14201 | / | 12
Cc1cc(SCC(=O)Nc2ccccc2)nc(C)n1 | -1 | -6 | 2729 | -3 | 0
O=C(Nc1ccc(S(=O)(=O)Nc2ncccn2)cc1)c1ccccc1 | 0 | 6 | 3507 | 3 | -1
Cc1nnc(SCC(=O)Nc2nc(-c3ccccc3)cs2)n1N | -3 | -1 | 22717* | 2 | -1
Cc1cc(S(=O)(=O)Nc2cccnc2)c(C)s1 | 0 | -5 | 4703 | 1 | -1
c1ccc(Sc2nc(N3CCCCC3)nc(N3CCCCC3)n2)nc1 | -7 | 4 | 19461* | -3 | ?
CC(=O)c1cccc(NC(=O)C2CCCN2S(=O)(=O)c2cccs2)c1 (stereo not drawn) | 1 | -4 | 3043 | 4 | 0
O=C(Nc1ccccc1)Nc1ccc(Oc2ncnc3cc(Cl)ccc23)nc1 | / | / | / | -22 | /
O=C1C(Cl)=C(NCC2CCCO2)C(=O)N1Cc1ccccc1 (stereo not drawn) | -1 | -2 | 20284* | -5 | ?
Cc1ccc(CSc2nnc(-c3cccnc3)n2N)cc1 | 0 | -4 | 23095* | 1 | -1
COc1ccc(C(=O)N2CCOCC2c2cc(C(=O)NCc3ccccc3)no2)cc1 (stereo not drawn) | -1 | 7 | 2999 | / | 0
OC(Cc1ccccc1Br)c1ncc(-c2ccc(Cl)cc2)[nH]1 (stereo not drawn) | 6 | -6 | 4189 | / | -1
COc1ccc(N(C)S(=O)(=O)c2c(C)[nH]c(=O)[nH]c2=O)c(OC)c1 | -3 | -2 | 23317* | 2 | 0
CSCc1ccc(C(=O)OCC(=O)NC2CCCC2)o1 | -4 | -8 | 3014 | 6 | 0
Cc1ccc2nc(-c3ccc(NC(=O)c4ccco4)cc3)[nH]c2c1 | -2 | -8 | 8399 | -10 | -1
C[C@@H]1CN([C@H](C)CO)C(=O)CCCn2nncc2CO[C@H]1CN(C)S(=O)(=O)c1cccc(F)c1 | -6 | -1 | 3053 | 11 | -1
CC(=O)c1cccc(NC(=O)NCCc2c[nH]c3ccccc23)c1 | -3 | ? | 3867 | -9 | 1
CCOC(=O)C1=CC(=O)CC(C)(C)O1 | 1 | 2 | 3848 | 16 | 0
Cc1c(Br)cc(C(=O)NC2CCCCC2)c(C)c1C | 0 | -2 | 23067* | 7 | ?
N#C/C(=C/c1ccc(Sc2nc3ccccc3[nH]2)o1)c1cccc(F)c1 | -2 | -2 | 23920* | 2 | 0
CN(CCc1ccccc1)C(=O)c1[nH]c(C(F)(F)F)nc1-c1ccccc1 | 3 | -4 | 5611 | / | -1
CN(C(=O)COC(=O)C1CCN(S(=O)(=O)c2cccs2)CC1)C1CCS(=O)(=O)C1 (stereo not drawn) | -3 | 6 | 20892* | 0 | ?

Bioassay records from PubChem.
